Results from PubChem BioAssay (NCI).
Compounds without any hit were thinned out: in the full panel of roughly 83,000, 20% have a hit.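 Plates (96-well) were seeded with cells, treated with compound at one concentration, and incubated for 48 hours before percent growth was determined.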 Unmarked numbers belong to inactive results. The source made the active and inactive calls. How the source made its calls: active means growth percent below 10; inactive means the rest.

Experiments:
Assay in all cases: NCI-60 one-dose screen, 48 h (100 = growth as untreated, 0 = no growth, -100 = all killed)
Settings in all cases: 10 µM unless noted
T-47D breast = test system: T-47D breast
BT-549 breast = test system: BT-549 breast
MDA-MB-435 melanoma = test system: MDA-MB-435 melanoma
SW-620 colon = test system: SW-620 colon
MCF7 breast = test system: MCF7 breast
HCT-116 colon = test system: HCT-116 colon
HCC-2998 colon = test system: HCC-2998 colon
KM12 colon = test system: KM12 colon

Compound | growth (T-47D breast) | growth (BT-549 breast) | growth (MDA-MB-435 melanoma) | growth (SW-620 colon) | growth (MCF7 breast) | growth (HCT-116 colon) | growth (HCC-2998 colon) | growth (KM12 colon)
CCn1cc(-c2cc(-c3ccc(Cl)cc3)nc(N)n2)c(-c2ccc(Br)cc2)n1 | 48.1% | 91.3% | 92.8% | 99.7% | 72.2% | 66.3% | 92.9% | 77.7%
CC(C)(C)c1cc(C(=O)Nc2ccc(C(=O)NCCN)cc2)cc(C(C)(C)C)c1 | 27.3% | 87.6% | -49.5% (active) | 1.34% (active) | 3.31% (active) | 12.8% | 1.78% (active) | 12.9%
CCCCCCCCCCCCCCCCCCNC(=S)N/N=C/c1ccc(OC)c(OC)c1 | 95.8% | 79.9% | 97.4% | 99.2% | 96.8% | 96.9% | 101% | 97.1%
O=C(Nc1ccc(Oc2ccc(F)cc2)c(Cl)c1)c1cnccn1 | 42.9% | 100% | -2.8% (active) | 37% | 29.7% | 58.7% | 76.3% | 27.5%
Cc1ccc(S(=O)(=O)Oc2ccc([N+](=O)[O-])cc2[N+](=O)[O-])cc1 | 94.5% | -8.38% (active) | 25.2% | 18.4% | 70.7% | 5.12% (active) | 99.8% | 102%
COc1cc(C)cc2oc3oc(=O)c(C(=O)c4cc5cc(Br)ccc5o4)cc3c(=O)c12 | 107% | 100% | 104% | 101% | 101% | 99.7% | 110% | 107%
N#C/C(C(=O)c1ccccc1)=C1/C(=O)Nc2ccccc21 | 97.1% | 48.3% | 97.6% | 95.9% | 89.1% | -50.4% (active) | 112% | 100%
COc1ccc(/C=C/C=C\C(=O)c2ccc(-n3ccnc3)cc2)cc1 | 58.1% | 50% | 92.8% | 98.4% | 79.5% | -76.2% (active) | 99.9% | 92.8%
COc1cc(C)cc2oc3oc(=N)c(C(=O)c4ccccc4)cc3c(=O)c12 | 103% | 97.3% | 102% | 104% | 96.2% | 93.9% | 108% | 104%
COc1ccc(OC)c(NC=O)c1 | 101% | 109% | 104% | 105% | 96.4% | 101% | 103% | 109%
O=C(Nc1ccc(C(=O)/C=C/c2ccc(N3CCOCC3)cc2)cc1)Nc1ccc([N+](=O)[O-])cc1 | 72.8% | 108% | 96% | 99.7% | 76.3% | 97.3% | 109% | 89.4%
CNC(=O)c1cc(Oc2ccc3nc(NC(=O)c4ccc5ncccc5c4)sc3c2)ccn1 | 51.3% | 82.4% | 91.6% | 112% | 88% | 103% | 106% | 101%
C=C(C)[C@@H]1CC[C@]2(C(N)=O)CC[C@]3(C)[C@H](CC[C@@H]4[C@@]5(C)CC[C@H](O)C(C)(C)[C@@H]5CC[C@]43C)[C@@H]12 | -24.8% [100 µM] (active) | -21.6% [100 µM] (active) | -4.44% [100 µM] (active) | -4.49% [100 µM] (active) | -12.5% [100 µM] (active) | -24.8% [100 µM] (active) | -39% [100 µM] (active) | -63.5% [100 µM] (active)
CC1(C)CC[C@]2(C(=O)O)CC[C@]3(C)C(=CC[C@@H]4[C@@]5(C)C/C(=C/c6ccco6)C(=O)C(C)(C)[C@@H]5CC[C@]43C)[C@@H]2C1 | -0.554% [100 µM] (active) | -27.2% [100 µM] (active) | -70.6% [100 µM] (active) | -32.8% [100 µM] (active) | -8.44% [100 µM] (active) | -71.8% [100 µM] (active) | -58.1% [100 µM] (active) | -65.9% [100 µM] (active)
C#CCNC(=O)CC[C@]1(C)[C@H]2CC[C@@H]3[C@@H]([C@@](C)(O)CCC=C(C)C)CC[C@@]3(C)[C@]2(C)CC[C@H]1C(=C)C | 37.3% [100 µM] | 41.8% [100 µM] | 43.2% [100 µM] | -14.1% [100 µM] (active) | 30.5% [100 µM] | 16.6% [100 µM] | 87.2% [100 µM] | 36% [100 µM]
Nc1cc(C(=O)O)[nH]c(=S)n1 | 105% | 69.1% | 98% | 101% | 96.2% | 100% | 95.3% | 98.9%
Cc1ccc(NC(=O)N[C@@H](Cc2cc(F)cc(F)c2)C(=O)N[C@@H]2C(=O)N3CCC[C@H]3C(=O)N3CCCC[C@H]3C(=O)N[C@@H](C)C(=O)N3C[C@H](C)C[C@H]3C(=O)O[C@H]2C)cc1 | 19.7% | 19.6% | 18.5% | 35.6% | 23.1% | 11.2% | 24.6% | 37.8%
CCCCNC(=O)NS(=O)(=O)Cc1ccccc1 | 113% | 104% | 116% | 108% | 96.6% | 112% | 110% | 109%
CCCCCCCCN(CCCCCCCC)CC(O)c1ccc(Cl)c(C)c1Cl (configuration not stated) | 75.9% | 117% | 91.4% | 44.5% | 90.4% | 63.5% | 85.3% | 79.6%
Cn1cc(-c2noc(C(=O)c3cn(C)c4ncc(Br)cc34)n2)c2ccccc21 | 99.7% | 98% | 99.9% | 96.5% | 90.5% | 99.6% | 108% | 96.7%
c1nc(N2CCOCC2)c2[nH]ccc2n1 | 112% | 101% | 112% | 111% | 90.6% | 103% | 110% | 115%
Cn1cc(-c2nnc(-c3ccccc3)s2)c2cc(Br)cnc21 | 44% | 104% | 92.6% | 82.5% | 40.5% | 108% | 101% | 87.6%
CCN(CC)c1ccc2cc(C(Nc3ccc(Cl)cc3)c3nnnn3C(C)(C)C)c(=O)oc2c1 (configuration not stated) | 71.7% | 103% | 87.8% | 100% | 74.2% | 92% | 105% | 88.7%
COc1ccc(-c2nc3ccccn3c2/C=C/C(=O)c2cc(OC)c(OC)c(OC)c2)cc1OC | 2.52% (active) | -0.101% (active) | 20.3% | 14.6% | 4.01% (active) | 10.3% | 16.4% | 3.9% (active)
Cc1cc(N2CCCCCC2)nc(N2CCN(CC(=O)Nc3ccc4c(ccn4Cc4ccccc4)c3)CC2)n1 | 20.2% | 59% | 67.7% | 63.2% | 24.1% | 32% | 91.7% | 35%
CC1(C)C(=O)/C(=C\c2cccnc2)C[C@]2(C)[C@H]3CC[C@@H]4[C@H]5[C@H](C(=O)/C=C/c6cccnc6)CC[C@]5(C(=O)O)CC[C@@]4(C)[C@]3(C)CC[C@@H]12 | -10% [100 µM] (active) | -32.2% [100 µM] (active) | -78.2% [100 µM] (active) | -21.8% [100 µM] (active) | -41.9% [100 µM] (active) | -56.7% [100 µM] (active) | -76.4% [100 µM] (active) | -82.1% [100 µM] (active)
N=C(N)c1ccc(-c2ccc(-c3ccc(-c4cccs4)s3)s2)cc1F | 87.7% | 99.3% | 94.1% | 91.5% | 64.9% | 83.6% | 69% | 100%
CC1(C)CC[C@]2(C(N)=O)CC[C@]3(C)C(=CC[C@@H]4[C@@]5(C)C/C(=C/c6cccnc6)C(=O)C(C)(C)[C@@H]5CC[C@]43C)[C@@H]2C1 | 2.41% [100 µM] (active) | -47.9% [100 µM] (active) | -34.6% [100 µM] (active) | -32.4% [100 µM] (active) | -9.32% [100 µM] (active) | -48.2% [100 µM] (active) | -73.4% [100 µM] (active) | -37.2% [100 µM] (active)
CCN(CC)CC(C)Nc1ccc(C)c2sc3ccccc3c(=O)c12 (configuration not stated) | 53.6% | 82.3% | 59.1% | 55.8% | 32.6% | 34.6% | 45.9% | 55%
